In general, inhibition refers to the drop in the measured response relative to a control, in per cent.

SMILES strings stand for the structures.

The target of this test is Glucose transporter (Leishmania mexicana) (UniProt O61059). The experiment in a line: ST_JUDE_LEISH: Cytotoxicity at 2uM final concentration against transgenic Leishmania Mexicana promastigotes LmGT2 that are glucose transport deficient and complemented with the L. Mexicana glucose transporter 2. Activity is measured by DNA content using SYBR green in vitro. It counts as functional.
Regarding `COC(=O)c1ccc2nc(-c3ccc(/C=C/C(=O)NC4CCN(Cc5ccccc5)CC4)cc3)[nH]c2c1`, the inhibition was 5.84%.

For the compound `Cc1ccc(NC(=O)c2ccc(CN3CCCN(Cc4cccc(O)c4)CC3)cc2)cc1F`, the inhibition came out at 6.83%.

`CC(C)CN(Cc1c(O)ccc2[nH]c(-c3ccc(F)cc3F)nc12)CC(C)C`: the inhibition came out at 5.69%.

For `O=C(/C=C/c1ccc(Cl)cc1)NCCCCCN1CCC(C(=O)Nc2cccc(Cl)c2)CC1`, the inhibition stood at 0.58%.

Regarding `O=C(Nc1cccc(Cl)c1)N(CCCn1ccnc1)Cc1csc(-c2ccc(CNCc3ccccc3)cc2)n1`, the inhibition stood at 4.27%.

Consider `Cc1nc(N)nc(N)c1-c1ccc(Br)c([N+](=O)[O-])c1`, for which the inhibition is 2.4%.

As to `CCN(CC)CCN(Cc1ccc(-c2ccc(C(F)(F)F)cc2)cc1)C(=O)Cn1c(CCc2c(F)cc(F)cc2F)nc(=O)c2ccccc21`, the inhibition was found to be 0.56%.

For `O=[N+]([O-])c1nc(Br)n(Cc2ccc(Cl)cc2)n1`, the inhibition is 4.39%.

Consider `CC1CCCC(C)N1C[C@@H](O)CNS(=O)(=O)c1cccc(C(F)(F)F)c1` (some centres undefined), for which the inhibition was -0.01%.

Turning to `CC(C)Oc1ccccc1-c1csc(C(=O)NCC2CCN(Cc3ccc(C(C)(C)C)cc3)C2)c1` (centres undefined), the inhibition was -2.96%.

In the case of `O=C(NCCCN1CCOCC1)c1csc(Nc2ccc(Cl)c(Cl)c2)n1`, the inhibition was determined as 0.12%.

In the case of `Cc1cccc(C(=O)NC(NC(=S)Nc2ccc([N+](=O)[O-])cc2)C(Cl)(Cl)Cl)c1` (centres undefined), the inhibition was -0.6%.

Regarding `CC(C)(C)c1ccc(CNC(=O)COc2ccc(-c3nnc(-c4cccc([N+](=O)[O-])c4)o3)cc2[N+](=O)[O-])cc1`, the inhibition is -0.93%.

As to `COc1ccc2c(c1)CC(CNC[C@H](O)c1cccc(Cl)c1)CC2` (some centres undefined), the inhibition amounted to 1%.
